# Source: PubChem BioAssay (NCI)
# Compounds without any hit were thinned out: in the full panel of roughly 83,000, 20% have a hit.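 Step 1: grow cells in 96-well plates. Step 2: add test compound at a single concentration. Step 3: incubate 48 h. Step 4: record percent growth.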 Unmarked numbers belong to inactive results. Activity calls are given as the source filed them. The calls were made as follows: active = growth percent below 10; inactive = the rest.
# Test system: HL-60(TB) leukemia
# Experiment: NCI-60 one-dose screen, 48 h (100 = growth as untreated, 0 = no growth, -100 = all killed)
# Details: 10 µM unless noted
row,Compound,growth
1,COc1cc(-c2c3sc(=O)[nH]c3nc3c2c(=O)[nH]n3C(C)C)cc2c1OCO2,116%
2,CC(=O)Oc1ccc(OC(C)=O)c2ccccc12,-17.4% (active)
3,COc1ccc(-n2c(=O)c3ccccc3n(Cc3ccc(C(=O)NO)cc3)c2=O)cc1,-4.17% (active)
4,CC1OC(OC2C(OC3CCC4(C)C(CCC5(C)C4CC=C4C6CC(C)(C)CCC6(CO)C(O)CC45C)C3(C)C)OC(C(=O)O)C(OC3OC(COC4OC(CO)C(O)C(O)C4O)C(O)C(O)C3O)C2O)C(O)C(O)C1O (stereo not given),-73% (active)
5,O=C(Nc1ccccc1)Nc1ccc2cc3ccc(NC(=O)Nc4ccccc4)cc3nc2c1,50.9%
6,C#CC[C@@H]1C[C@]2(C)[C@H]3CC=C4[C@H]5[C@@H](C)[C@H](C)CC[C@]5(C(=O)NCCCN5CCN(CCCN)CC5)CC[C@@]4(C)[C@]3(C)CC[C@H]2C(C)(C)[C@H]1OC(C)=O,-55.9% (active)
7,CN(C)c1ccc(C(=O)OCCCCCCl)cc1,76%
8,CC(=O)c1cccs1,130%
9,Nc1ccc(Cl)c2c(=O)c3ccccc3[nH]c12,63.7%
10,CN1CCN(c2nc(-c3csc(-c4cccs4)n3)cc3ccccc23)CC1,34.4%
11,O=C1CCC(N2C(=O)c3cccc(NCCCC4CCN(CCNC(=O)c5cc6c(o5)C(=O)c5ccccc5C6=O)CC4)c3C2=O)C(=O)N1 (stereo not given),6.69% (active)
12,COc1cc(NCC(C)(O)CN(CC(C)C)CC(C)C)c2nc(C)ccc2c1 (stereo not given),71.4%
13,O=C(CN1CCN(c2cc3c(cc2F)c(=O)c(C(=O)O)cn3C2CC2)CC1)Nc1ccc(C(=O)/C=C/c2ccccc2)cc1,40.9%
14,CCOC(=O)c1cc(C(=O)c2ccc(OC)cc2)n2ccc(/C=C/c3cc[n+](CC(=O)c4ccc(OC)cc4)cc3)cc12,0.722% (active)
15,CCOC(=O)c1cnc2c(C)cccc2c1Nc1ccc(C(C)=O)cc1,-43.5% (active)
16,Cc1ccc(S(=O)(=O)NCCN2c3nc4ccccc4cc3Sc3cc4ccccc4nc32)cc1,94.4%
17,O=C(C(=O)N1CCOCC1)c1ccc(OC2OC(CO)C(O)C(O)C2O)cc1 (stereo not given),82.7%
18,O=S(=O)(O)CCl,94.7%
19,O=C(CN1CCOCC1)Nc1ccc(Cn2nnc3c2C(=O)c2nnn(Cc4ccc(NC(=O)CN5CCOCC5)cc4)c2C3=O)cc1,-39.1% (active)
20,Cc1cccc(Oc2ccc(Nc3ncnc4ccc(NC(=O)CNCCO)cc34)cc2Cl)c1,-26.1% (active)

row,Compound,growth
1,O=C(CSc1nnc(-c2ccc(NC(=O)c3cccnc3)cc2)o1)Nc1cccc(Br)c1,96.1%
2,CC(C)(C)c1ccc(S(=O)(=O)N[C@H]2CC[C@H]3[C@@H]4CCc5cc(O)ccc5[C@H]4CC[C@]23C)cc1,23%
3,CCCCCCSc1ncnc2nc[nH]c12,72.2%
4,CC(=O)Oc1ccc(C2OC(c3ccc4ccccc4c3OC(C)=O)=NN2C(C)=O)c(OC(C)=O)c1 (stereo not given),-30.7% (active)
5,C[C@]12CC[C@@H]3c4ccc(O)cc4CC[C@H]3[C@@H]1C[C@H](O)C2,52%
6,CC1(c2ccccc2Cl)NC(=O)NC1=O (stereo not given),87.8%
7,CCCCCCCCCCCCCCCC(=O)OC[C@@]1(O)C[C@@]23CC[C@@H]4C(C)(C)[C@H](O)CC[C@@]4(C)[C@@H]2CC[C@H]1C3,101%
8,N#Cc1c2ncccc2c2nnc3cc(Cl)c(Cl)cc3n12,80.4%
9,CCN(CC)CCCC(C)NCc1ccccc1 (stereo not given),105%
10,Cc1cc(N)ccc1-c1ccc(N)cc1C,84.6%
11,Nc1cccc2cccc(O)c12,82.9%
12,CC1(C)CC(=O)C2=C(C1)C(c1ccc(Cl)cc1)n1ncc(C#N)c1N2 (stereo not given),97.9%
13,NCCCCCCNc1cc(-c2cccc(OC(F)(F)F)c2)nc2ccc(N3CCCC3)cc12,-60.2% (active)
14,Cc1c(CC(=O)OCCO)cc(-c2ccc(Cl)cc2)n1-c1ccccc1,95.7%
15,COc1ccc([C@H]2[C@H](C(=O)Nc3cccnc3)c3ccccc3C(=O)N2c2ccccc2)cc1,90.2%
16,Clc1ccccc1Nc1ccc2nnc(-c3ccncc3)n2n1,75.8%
17,Oc1ccccc1\C=N/N=C/C=C/c1ccccc1,38.5%
18,COc1ccc2c(c1)O/C(=C\c1cccc(OCC(=O)Nc3nc4ccccc4s3)c1)C2=O,40.7%
19,CN=C(NC)N/N=C(C)\C=N\NC(=NC)NC,99%
20,O=C1COc2ccccc2C(=O)N1CCCCN1CCCCC1,75.3%
